# PubChem BioAssay (NCI)
# Several values for one entry are separate records, joined by “and”; a condition that tells them apart may be missing. Equal entries are not always repeated. This is part of a sample that, as a whole, favours compounds with a hit. Of some 79,000 tested, about 15% had one in any assay. Values without a mark were called inactive. Activity calls are given as the source filed them. Cut-off read from the data, not from the text of the source: active = growth inhibition above about 70%; inactive = the rest.
# Key:
# [1] = NCI Yeast Anticancer Drug Screen. Data for the rad50 strain (AID 155);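 note: 0% = growth of vehicle-only cultures of the same strain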; conditions: S. cerevisiae rad50 strain growth inhibition, stronger effect = higher value; at 50.0 µM unless noted
# How it was run: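 Cells are treated with compound, grown, and their growth is then scored against vehicle-only cultures of the same repair-deficient yeast strain.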
# [2] = NCI Yeast Anticancer Drug Screen. Data for the mec2-1 strain (AID 157); conditions: S. cerevisiae mec2-1 strain, stronger effect = higher value; at 50.0 µM unless noted
# How it was run: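 Yeast mec2-1 mutant treated with compound. Readout: growth inhibition vs vehicle controls.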
# [3] = NCI Yeast Anticancer Drug Screen. Data for the sgs1 mgt1 strain (AID 161);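 note: 0% = growth of cultures given vehicle only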; conditions: S. cerevisiae sgs1 mgt1 strain, stronger effect = higher value; at 50.0 µM unless noted
# How it was run: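 Mutant yeast exposed to compound; growth scored against vehicle-only wells.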
# [4] = NCI Yeast Anticancer Drug Screen. Data for the cln2 rad14 strain (AID 165);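 note: 0% = growth equal to vehicle treated cultures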; conditions: S. cerevisiae cln2 rad14 strain, stronger effect = higher value; at 50.0 µM unless noted
# How it was run: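 cln2 rad14 yeast strain; compound exposure; growth inhibition read vs vehicle controls.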
# [5] = NCI Yeast Anticancer Drug Screen. Data for the bub3 strain (AID 167); conditions: S. cerevisiae bub3 mutant strain, stronger effect = higher value; at 50.0 µM unless noted
# How it was run: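 Part of a panel of yeast mutants defective in DNA damage repair or cell cycle regulation. Each strain is grown with compound, and inhibition is calculated relative to solvent-treated cultures.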
# [6] = NCI Yeast Anticancer Drug Screen. Data for the mlh1 rad18 strain (AID 175); conditions: S. cerevisiae mlh1 rad18 strain growth inhibition, stronger effect = higher value; at 50.0 µM unless noted
# How it was run: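 Yeast w/ defined DNA-repair lesions; compound exposure; growth vs vehicle controls → % inhibition.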
SMILES,growth inhibition [1],growth inhibition [2],growth inhibition [3],growth inhibition [4],growth inhibition [5],growth inhibition [6]
O=c1[nH]nc(Cc2ccccc2)n1C1CCCC1,-1.55%,-5.3%,-12.6%,-17.8%,-9.6%,-1.05%
COC(=O)CCCCC(=O)OC,35.9%,-0.3%,15.1%,-1.9%,-9%,13.4%
Nc1ncnc2c1ncn2C1OC(CSCC(F)(F)F)C(O)C1O (stereo unspecified),-4.05%,-11.8%,-8.65%,26.6%,-7.8%,-11.4%
CC(=O)[CH-]C(=O)c1ccccc1.CC(=O)[CH-]C(=O)c1ccccc1.CC(C)CCCC(C)[C@H]1CCC2[C@@H]3CCC4C[C@@H]([O-])CC[C@]4(C)C3CC[C@@]21C.CC(C)CCCC(C)[C@H]1CCC2[C@@H]3CCC4C[C@@H]([O-])CC[C@]4(C)C3CC[C@@]21C.Cl.[Ti+4] (stereo partly specified),14.4%,1.25%,21.4%,-12.1%,25.6%,-0.95%
CCCCCCCCCCCCCCCCS(=O)(=O)N(/N=c1/sc2ccccc2n1C)C(=O)OCC,-29.4%,-32.3%,-13.3%,21.4%,-12.2%,-27.8%
Cc1cc(N)c(N)cc1C,45.1%,4.15%,52.2%,20.1%,35.9%,38.5%
O=C(CNc1nncs1)NO,15.1%,-8.95%,0.3%,1.05%,-1.35%,-1.7%
CCCCCOC(=O)C#CC(=O)OCCCCC,99.8% (active),99.8% (active),99.7% (active),99.4% (active),99.8% (active),99.7% (active)
O=C(C/C(=N/O)c1ccccc1)c1ccccc1,-14.7%,-4.65%,-8.5%,15.4%,5.35%,-1.8%
O=C(Nc1ccc(S(=O)(=O)Nc2nccs2)cc1)c1ccncc1,-0.05%,-11.3%,22.3%,19.1%,28.3%,12%
CCC(CC)C(O)C(C)C(C)O (stereo unspecified),1.3%,-8.8%,-10.6%,4.8%,-11.2%,-4.75%
C=CCC1(CN(C)C)CC/C(=C\c2cc(OC)c(OC)c(OC)c2)C1=O (stereo unspecified),-8.7%,-3.15%,-26%,-4.65%,-9.85%,20.2%
CN(C)c1nc(N(C)C)nc(N(C)CN(C)c2ccc(Cl)cc2)n1,-11.3%,-23.3%,-26.8%,-11.3%,-49%,-16.4%
CCOC1=Nc2ccccc2C1(C)CCO (stereo unspecified),-45.5%,-13.2%,-23.1%,-62.2%,-5%,-4.3%
COc1cccc(C(=O)C2N=NCC2c2ccccc2)c1 (stereo unspecified),-17.4%,-5%,2%,-15.2%,61.5%,29.9%
Nc1ccccc1[N+](=O)[O-],-14.4%,-3.45%,-14.7%,-15.7%,1.5%,-1.55%
CCCCC(C(=O)O)N(C)C (stereo unspecified),-15.9%,-11.3%,-5.8%,-0.5%,2.4%,-20.4%
CN1CCC(O)CC1,7.6%,-23.4%,-11.3%,-0.35%,6.35%,-3%
Cc1nnsc1C(=O)NCc1c(F)cccc1Cl,6.65%,15.6%,11%,25.4%,37.3%,28.8%
Clc1cc(NCc2ccco2)ncn1,-21.8%,-6.3%,-19.5%,-3.9%,0.85%,-11.2%
CC(Sc1nc(N)nc2nc[nH]c12)C(=O)O (stereo unspecified),-15.2%,-3.55%,-11.3%,-23.6%,4.15%,11%

SMILES,growth inhibition [1],growth inhibition [2],growth inhibition [3],growth inhibition [4],growth inhibition [5],growth inhibition [6]
COc1cc2c(cc1OC)C(=O)c1nccc3ccc(OC)c(c13)O2,-0.35%,17.1%,23.3%,4.75%,16.6%,16.6%
Nc1nc2ncn(CCO)c2c(=O)[nH]1,9.4%,1.95%,2.8%,-0.65%,3.35%,16.4%
Cc1ccc(S(=O)(=O)c2ccccc2)cc1,-18.4% and 23.4%,-15.6% and -0.95%,-22.5% and 23%,2.4% and 1.35%,-5.35% and 3.1%,-43.6% and 16.6%
COc1ccc(/C=C/C(=O)c2sc(Nc3ccc([N+](=O)[O-])cc3)nc2C)cc1,39.2%,7.45%,5.35%,36.8%,27.5%,46.4%
Nc1cc(C(=O)O)[nH]c(=O)n1,-23.7%,-18.4%,-20.2%,-70.2%,-18.9%,-10.3%
COc1ccccc1NC(=O)C1=C(C)NC(C)=C(C(=O)Nc2ccccc2OC)C1c1ccccc1F,32%,5.35%,17.1%,16%,-1.05%,15.7%
COC(=O)c1cc(-c2ccc(N)cc2)n2c(N)nnc2n1,15%,23.4%,25.8%,-1.55%,2.45%,18.6%
FC(F)(F)c1ccc2ccc3ccc(Cl)cc3c2c1,-7.5%,-24%,-4.3%,-10.4%,21.6%,-6.55%
Oc1cc(O)c2c(c1)OC(c1ccc(O)c(O)c1)C(O)C2O (stereo unspecified),20.2%,6.6%,14.3%,-3.55%,21.2%,30.9%
C=C1C(=O)O[C@@H]2C[C@@]3(C)[C@H](O)CCC(=C)[C@@H]3C[C@H]12,-4.65%,25.1%,3.95%,17.1%,19.6%,5.5%
C(/C=C/c1ccccc1)=Nc1ccc(SSc2ccc(N=C/C=C/c3ccccc3)cc2)cc1,38.2%,6.25%,4.65%,-13%,-3.05%,27.9%
COc1ccc(/C=C2\CNC/C(=C\c3ccc(OC)cc3)C2=O)cc1,34%,1.75%,55.2%,37.5%,15.3%,34.1%
Fc1ccc(/C=C2/c3cc(Cl)ccc3-c3c(Cl)cc(Cl)cc32)cc1,44.6%,3.25%,15.7%,-5.1%,-3.5%,5.5%
COc1cccc(C)c1O,9.8%,-7.35%,-7.8%,6.55%,20.6%,3.3%
Cc1ccc(N[P+](c2ccccc2)(c2ccccc2)c2ccccc2)cc1.[Cl][Fe]([Cl])([Cl])[Cl],44.1%,3%,22.9%,-8.4%,11.7%,12.6%
CCCCC(CC)OC(=O)c1ccccc1C (stereo unspecified),-8.05%,-4.55%,0.5%,-30.9%,-1.4%,-23.8%
c1cc2c(cc1CSCc1c(CSCc3ccc4c(c3)OCO4)c(CSCc3ccc4c(c3)OCO4)c(CSCc3ccc4c(c3)OCO4)c(CSCc3ccc4c(c3)OCO4)c1CSCc1ccc3c(c1)OCO3)OCO2,-0.95%,-8.65%,-1.4%,-39%,2.55%,9.3%
COC(=O)C(CCSC)NC(=O)C1CSC(C)(C)N1C=O (stereo unspecified),0.65%,0.2%,39.2%,-1.85%,44.5%,-1.85%
Cc1[nH]c(=O)[nH]c(=O)c1CCO,-8.9%,-2.6%,-4.25%,-29.4%,-28.3%,-13.4%
Cc1ncc(C(N)=S)c(N)n1,9.95%,-0.05%,-0.15%,-47.4%,-8.55%,14.3%
